# Bioassay records (PubChem BioAssay)
# CYP2C19 inhib: blockers of cytochrome P450 2C19 activity – biochemical, luminescence, ADME assay, primary screen; P33261; CYP2C19 Supersomes, luciferin-H EGE luminescence, 30 min; inhibition, % at 5 µM; hit rate 21% among 96,000; AID 778, 2007;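 active = CYP2C19 inhibition above a set limit at 5 µM in the primary screen, cut at about 50% in these data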;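 note: plate controls were negative control wells for no effect and 2.5 mM tranylcypromine positive control for full effect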
# sEH act: soluble epoxide hydrolase activators, primary screen, biochemical, human sEH. Bifunctional epoxide hydrolase 2 (Homo sapiens), P34913. purified human sEH enzymatic activity, activator screen. activation, % at 2 µM. hit rate 0.04% among 91,000. AID 717, 2007; in the data active = activation above about 37%
# CYP2C19 act: human CYP2C19 activators, primary screen, biochemical, luminescence | activation factor at 5 µM | Cytochrome P450 2C19 (Homo sapiens), P33261 | 96,000 tested, under 10 active | recombinant CYP2C19, luciferin-H EGE luminescence; active compounds read high; 0 = fully inhibited enzyme, 1 = untreated enzyme;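 active = activation factor of at least 2 at 5 µM in the primary screen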;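 note: 0 = wells with 2.5 mM tranylcypromine and 1 = vehicle-only wells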
# sEH inhibitor: soluble epoxide hydrolase inhibitors, primary screen, biochemical, human sEH. Bifunctional epoxide hydrolase 2 (Homo sapiens), P34913. hit rate 0.34% among 91,000. recombinant human sEH enzymatic activity assay. inhibition, % at 2 µM. AID 707, 2007; in the data active = inhibition above about 80%
# CYP2C9 act: human CYP2C9 activators, primary screen, biochemical, luminescence | recombinant CYP2C9, luciferin-H conversion; active compounds read high; factor 1 = untreated enzyme, 0 = blocked | activation factor at 5 µM | Cytochrome P450 2C9 (Homo sapiens), P11712 | hit rate 1.4% among 96,000;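 active = activation factor of 2 or more for CYP2C9 at a 5 µM dose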;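 note: 0 = sulfaphenazole-blocked wells and 1 = vehicle-only wells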
# Target sequence (P11712 whole entry, looked up): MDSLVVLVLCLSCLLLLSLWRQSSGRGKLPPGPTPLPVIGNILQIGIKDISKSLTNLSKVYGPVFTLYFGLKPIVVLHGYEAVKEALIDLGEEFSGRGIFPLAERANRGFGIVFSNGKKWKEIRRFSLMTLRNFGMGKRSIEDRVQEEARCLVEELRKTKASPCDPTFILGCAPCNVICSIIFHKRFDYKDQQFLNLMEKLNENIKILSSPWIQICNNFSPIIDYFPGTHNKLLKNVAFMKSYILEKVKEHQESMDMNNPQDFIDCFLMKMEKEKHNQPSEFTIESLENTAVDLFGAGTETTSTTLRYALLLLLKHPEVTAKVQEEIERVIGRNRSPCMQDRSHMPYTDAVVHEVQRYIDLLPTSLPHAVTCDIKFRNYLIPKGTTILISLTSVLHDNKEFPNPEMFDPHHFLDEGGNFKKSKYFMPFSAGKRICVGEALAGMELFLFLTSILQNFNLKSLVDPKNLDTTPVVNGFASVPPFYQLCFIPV
# CYP2C9 inh: blockers of cytochrome P450 2C9 activity – biochemical, luminescence, ADME assay, primary screen; P11712; CYP2C9 Supersomes, luciferin-H conversion; inhibition, % at 5 µM; hit rate 20% among 96,000; AID 777, 2007;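 active = blocking of liver enzyme CYP2C9 beyond about 50% at 5 µM, limit read from the data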
# An asterisk follows results filed as active; nt = no result given. Sampled rows, rich in hits. Any-hit rate of the full collection: about 27%.
SMILES,CYP2C19 inhib,sEH act,CYP2C19 act,sEH inhibitor,CYP2C9 act,CYP2C9 inh
Cc1nc(SCC(=O)NCC2CCCO2)c2oc3ccccc3c2n1 (stereo unspecified),52*,-21,0.5,19,0.8,18
O=S(=O)(NCc1ccc(F)cc1)c1ccc2c(c1)OCCO2,60*,6,0.4,-6,2*,-95
Cc1ccc(SCC(=O)NCCN2C(=O)CSC2=O)cc1C,97*,11,0,-9,1.3,-28
O=C(NCC1CCCO1)c1onc(CSc2ccccc2)c1C(=O)O (stereo unspecified),14,6,0.9,0,1,1
CSCCC(NC(=O)COc1ccccc1)C(=O)N1CCN(c2ccccc2F)CC1 (stereo unspecified),74*,5,0.3,-7,0.2,78*
CCOC(=O)N1CCC(NC2CCCCCCC2)CC1,58*,-4,0.4,6,1.1,-8
Cc1ccc(NC(=O)C(=O)NCc2ccc(/C=C(/C#N)C(=O)NCc3cccnc3)o2)cc1,12,-5,0.9,4,0.4,58*
O=C(Cn1c(=O)n(Cc2ccco2)c(=O)c2c3c(sc21)CCCCC3)c1ccccc1,37,0,0.6,2,0.5,53*
Cc1cccc(-c2cc(C(=O)Nc3sc(C)c(C)c3C(N)=O)c3ccccc3n2)c1,0,1,1,1,0.3,69*
c1csc(C(c2nnnn2C2CCCC2)N2CCCC3(CCCCC3)C2)c1 (stereo unspecified),14,11,0.9,-8,0.4,56*
CCN1C(=O)C2(C(C#N)=C(N)Oc3n[nH]c(-c4ccccc4)c32)c2ccccc21 (stereo unspecified),2,-3,1,2,0.9,13
CN1/C(=C\C(=O)CN2C(=O)NC3(CCCCCC3)C2=O)C(C)(C)c2ccccc21,88*,-4,0.1,5,0.2,79*
CCCCNS(=O)(=O)c1ccc(OC)cc1,37,-9,0.6,10,0.9,9
CC1CCCN(S(=O)(=O)c2ccc(S(=O)(=O)N3CCCN(Cc4ccccc4)C3)cc2)C1 (stereo unspecified),95*,nt,0,nt,0.2,85*
CCCn1nc(NS(C)(=O)=O)c2cc3cccc(C)c3nc21,32,7,0.7,-8,0.3,65*
O=C(CSC1=NCCS1)N1CCc2ccccc21,49,3,0.5,-2,0.4,63*
Cc1cc(-c2ccccc2)c(C#N)c(N)n1,-15,3,1.2,-2,1.3,-31
CCCNc1nc(C)nc2c1cnn2CCc1ccccc1,89*,-1,0.1,3,0.8,15
COc1cc(OC)cc(C(=O)NCCNC(=O)c2ccccc2)c1,53*,0,0.5,3,0.5,46
COC(=O)c1ccc(NC2(C#N)C(=O)Nc3ccccc32)cc1 (stereo unspecified),52*,5,0.5,-3,0.3,71*
CCC(=O)N1CCN=C1SCc1ccc(Cl)cc1,84*,12,0.2,-13,0.8,19
COc1ccc(C2C(C(=O)Nc3cc(C)on3)c3ccccc3C(=O)N2C)cc1 (stereo unspecified),22,4,0.8,-6,0.3,69*
CN(C)c1ccc(C(CC(=O)O)NC(=O)c2ccc(Cl)cc2)cc1 (stereo unspecified),14,6,0.9,-6,1,3
Cn1c(=O)n(CCOc2ccccc2Cl)c2ccccc21,96*,-14,0,12,0.1,86*
Cn1cc(S(=O)(=O)N2CCN(C(=O)c3ccco3)CC2)c(=O)n(C)c1=O,-15,3,1.1,-4,1.2,-22
SMILES,CYP2C19 inhib,sEH act,CYP2C19 act,sEH inhibitor,CYP2C9 act,CYP2C9 inh
S=c1[nH]nc(-c2ccncc2)n1Cc1ccccc1,-6,-2,1.1,2,0.7,31
CC(C)OC(=O)c1cn(-c2ccccc2)nc1-c1ccc2c(c1)OCCO2,20,-3,0.8,4,0.8,19
O=C1CCCN1CN(C(=O)c1ccccc1)c1ccc(F)cc1,-13,2,1.1,-3,1.1,-6
CC(c1ccccc1)n1c(-c2ccncc2)n[nH]c1=S (stereo unspecified),78*,6,0.2,-4,0.3,65*
CCOC(=O)CSc1nc2ccccc2c(=O)n1Cc1ccco1,7,nt,0.9,nt,0.8,19
CCN1C(=O)c2cccc3c(S(=O)(=O)Nc4ncccc4C)ccc1c23,23,10,0.8,-10,0.4,56*
Cc1nn(CC(=O)NCc2cccnc2)c(=O)c2ccccc12,17,-1,0.8,1,1,-4
CN(C)S(=O)(=O)c1cccc(C(=O)OCC(=O)Nc2sccc2C#N)c1,0,4,1,-4,0.8,23
Cc1ccc(S(=O)(=O)N(C)CC(=O)Nc2nc3ccccc3s2)cc1,16,-1,0.8,1,1,2
COc1cccc(/C=C/C(=O)c2ccc[nH]2)c1,70*,3,0.3,-6,0.8,17
Cc1cc(NC(=O)c2noc3c2CCc2ccccc2-3)n(-c2ccccc2)n1,-1,nt,1,nt,1,4
C=CCN1C=CC(=C/C=C(/C#N)C(=O)OCC)C=C1,nt,-10,nt,9,nt,nt
Cc1ccc(-n2nnc3c(=O)n(Cc4ccccc4C)cnc32)cc1,11,-1,0.9,1,1.1,-6
COC(=O)c1sc2nc(N3CCCCC3)c3c(c2c1N)CCCC3,37,-1,0.6,4,0.3,72*
CCOC(=O)N1CCC(NC(=O)c2cccc3c2C(=O)N(CCOC)C3)CC1,34,2,0.7,-4,0.1,88*
CCC(C)Oc1nc2ccccc2nc1NS(=O)(=O)c1ccccc1 (stereo unspecified),-14,-17,1.1,15,1,1
Cc1ccc(-n2nnc3c(=O)n(Cc4cc(C)ccc4C)cnc32)cc1,nt,23,nt,-21,nt,nt
CC1CN(C(=O)COC(=O)c2cccs2)CC(C)O1 (stereo unspecified),2,nt,1,nt,1.1,-10
Cc1ccc(/C=C(/C#N)C(=O)NC(=O)Oc2ccccc2)cc1,-18,5,1.2,-3,1.2,-22
COc1ccc(-c2noc(C(C)n3nc(C)c([N+](=O)[O-])c3C)n2)cc1OC (stereo unspecified),25,6,0.8,-5,0.4,59*
O=C(NCc1cccnc1)C1CCN(S(=O)(=O)N2CCC3(CC2)OCCO3)CC1,-12,-5,1.1,6,1.1,-6
